# Active and inactive are the calls of the source.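 How the source made its calls, unless noted: active means mean z-score across replicates of 1.96 or higher in either the MELAS or the Rieske mutant cell line; inactive means the rest.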
# How the values were obtained:
# [1] = survival rescue of mitochondrial mutant cells in low glucose, primary screen, MELAS cybrids, Rieske KO mouse fibroblasts, CellTiter-Glo (AID 1508586);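 further: z relative to plate mean and SD of compound and empty wells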
# [2] = viability rescue of complex I mutant cybrids, primary screen, cell-based, galactose medium, ATP luminescence (AID 1645843;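 active means z-score of at least 1.8 in each of two replicates, scored against plate mean and spread of sample wells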;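 further: positive z means more ATP and so rescue of galactose-driven cybrid death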); conditions: complex I mutant cybrid cells, 72 h, stronger effect = higher value
# [3] = phospholipid biosynthesis inhibitors in animal cells, primary screen, cell-based, LOPAC library, screen 4 (AID 1347384; call rule not given here); conditions: phospholipid biosynthesis inhibition screen, at 10 µM
# [4] = biological target: NAD(+) hydrolase SARM1 (Homo sapiens) (UniProt Q6SZW1); assay: SARM1 TIR NADase inhibitors, cell lysate, NAD-Glo luminescence (AID 1508614;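 active means compound whose remaining NAD level is above about 45 nM, limit read from the data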); conditions: SAM-TIR HEK293T lysate NADase, at 1 µM, stronger effect = higher value
# Sequence of NAD(+) hydrolase SARM1 (Homo sapiens) (Q6SZW1 whole entry, looked up, the tested form may be a part): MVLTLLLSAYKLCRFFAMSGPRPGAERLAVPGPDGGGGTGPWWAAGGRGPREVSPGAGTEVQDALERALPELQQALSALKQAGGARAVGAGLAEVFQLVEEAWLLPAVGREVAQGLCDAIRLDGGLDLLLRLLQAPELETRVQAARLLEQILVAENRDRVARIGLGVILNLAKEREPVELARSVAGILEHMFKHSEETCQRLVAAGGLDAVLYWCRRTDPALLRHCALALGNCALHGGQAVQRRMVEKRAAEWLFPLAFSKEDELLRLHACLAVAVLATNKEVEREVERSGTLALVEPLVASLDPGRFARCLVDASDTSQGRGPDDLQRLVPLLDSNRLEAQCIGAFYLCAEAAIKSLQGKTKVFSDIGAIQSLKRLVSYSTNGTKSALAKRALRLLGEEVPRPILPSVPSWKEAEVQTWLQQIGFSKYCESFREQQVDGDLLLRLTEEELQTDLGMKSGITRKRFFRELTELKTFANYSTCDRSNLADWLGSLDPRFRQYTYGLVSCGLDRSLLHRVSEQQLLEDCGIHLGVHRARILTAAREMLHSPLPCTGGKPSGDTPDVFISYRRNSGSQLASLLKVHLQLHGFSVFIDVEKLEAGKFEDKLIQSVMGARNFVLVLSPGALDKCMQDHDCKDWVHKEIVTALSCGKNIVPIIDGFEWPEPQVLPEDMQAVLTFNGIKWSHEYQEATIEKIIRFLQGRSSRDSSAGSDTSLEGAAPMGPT
# [5] = biological target: Mitogen-activated protein kinase 7 (Homo sapiens) (UniProt Q13164); assay: ERK5 transactivation activators in reporter cells, primary screen, cell-based, HTS (AID 1508626;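 active means luciferase signal above three times the same-plate solvent-only control wells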;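 further: luciferase driven by Gal4-ERK5 fusion binding five Gal4 sites before minimal TATA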); conditions: HeLa Gal4-ERK5 transactivation, 18 h, at 5 µM, stronger effect = higher value
# Sequence of Mitogen-activated protein kinase 7 (Homo sapiens) (Q13164 whole entry, looked up, the tested form may be a part): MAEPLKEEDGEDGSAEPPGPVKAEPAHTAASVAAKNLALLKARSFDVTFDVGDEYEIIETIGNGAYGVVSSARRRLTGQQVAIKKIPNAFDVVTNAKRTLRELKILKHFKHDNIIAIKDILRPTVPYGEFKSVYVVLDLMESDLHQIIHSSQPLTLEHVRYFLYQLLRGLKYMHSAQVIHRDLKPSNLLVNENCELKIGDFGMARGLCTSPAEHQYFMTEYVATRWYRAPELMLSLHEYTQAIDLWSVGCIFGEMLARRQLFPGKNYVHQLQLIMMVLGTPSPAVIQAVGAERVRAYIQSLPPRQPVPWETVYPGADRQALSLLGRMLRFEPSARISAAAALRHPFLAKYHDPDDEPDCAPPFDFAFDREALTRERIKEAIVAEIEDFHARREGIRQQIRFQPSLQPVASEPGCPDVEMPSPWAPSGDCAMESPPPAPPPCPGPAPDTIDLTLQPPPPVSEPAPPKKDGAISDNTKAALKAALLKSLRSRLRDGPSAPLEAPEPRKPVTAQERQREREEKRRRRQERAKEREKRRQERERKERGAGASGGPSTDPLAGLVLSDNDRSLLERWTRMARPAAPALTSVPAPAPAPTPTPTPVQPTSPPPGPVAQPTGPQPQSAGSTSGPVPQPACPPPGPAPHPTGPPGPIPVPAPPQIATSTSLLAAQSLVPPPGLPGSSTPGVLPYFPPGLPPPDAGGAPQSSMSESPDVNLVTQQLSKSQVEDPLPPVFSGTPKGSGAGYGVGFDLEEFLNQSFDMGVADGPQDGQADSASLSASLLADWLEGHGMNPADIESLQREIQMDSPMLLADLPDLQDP
# [6] = circadian clock period modulators, cell-based, LOPAC library, luminescence reporter (AID 2774; call rule not given here;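 further: values are relative to mean of DMSO wells on each plate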); conditions: circadian reporter cells, at 7 µM, actives lie on both sides
# [7] = tested on: Hepatitis C virus NS3 helicase; assay: HCV NS3 helicase inhibitors, primary screen, biochemical, fluorescence polarization, LOPAC1280 library (AID 687035; in the data active means inhibition above about 37%); conditions: Purified HCV NS3 helicase, Cy5-dT15 ssDNA binding fluorescence polarization; stronger effect = higher value; concentration not given here
# [8] = Cy5 fluorescence quenching or enhancement artefacts, artefact control for HCV NS3 helicase inhibitor project, biochemical, LOPAC1280 (AID 687037; call rule not given here); conditions: Cy5-DNA-NS3h complex fluorescence interference counterscreen
# [9] = MELAS cybrid survival, CellTiter-Glo 48 h, stronger effect = higher value
# [10] = Rieske KO mouse fibroblast survival, CellTiter-Glo 72 h
structure (smiles),measurement,setting,value
O=C1[C@@H]2C[C@@H](O)CN2C(=O)[C@H]2CN(Cc3ccc(CN4CCCCC4)s3)CCN12,z-score,[1]; [9],-0.179 (inactive)
same,z-score,[1]; [10],-0.745
same,z-score,[2],0.32 (inactive)
CC(C)CC(NP(=O)(O)OC1OC(C)C(O)C(O)C1O)C(=O)NC(Cc1c[nH]c2ccccc12)C(=O)O (configuration not stated),z-score,[1]; [9],-0.408 (inactive)
same,z-score,[1]; [10],0.685
COc1ccc(C[C@@H]2c3cc(OC)c(OC)cc3CC[N@+]2(C)CCC(=O)OCCCCCOC(=O)CC[N@@+]2(C)CCc3cc(OC)c(OC)cc3[C@H]2Cc2ccc(OC)c(OC)c2)cc1OC,z-score,[1]; [9],-1.09 (inactive)
same,z-score,[1]; [10],-0.143
CNCC[C@@H](Oc1cccc2ccccc12)c1cccs1,z-score,[1]; [9],-0.177 (inactive)
same,z-score,[1]; [10],0.977
CC[C@H]1OC(=O)C[C@@H](O)[C@H](C)[C@@H](O[C@@H]2O[C@H](C)[C@@H](O[C@H]3CC(C)(O)[C@@H](O)[C@H](C)O3)[C@H](N(C)C)[C@H]2O)[C@@H](CC=O)C[C@@H](C)C(=O)/C=C/C(C)=C/[C@@H]1CO[C@@H]1O[C@H](C)[C@@H](O)[C@@H](OC)[C@H]1OC (some centres not stated),z-score,[1]; [9],0.259 (inactive)
same,z-score,[1]; [10],-0.21
Cc1nc(C#Cc2cccnc2)cs1,outcome,[3],inactive
Nc1nc(NC2CC2)c2ncn([C@H]3C=C[C@@H](CO)C3)c2n1,z-score,[1]; [9],1.09 (inactive)
same,z-score,[1]; [10],-0.0348
same,remaining NAD,[4],10 nM (inactive)
Nc1cc2c(ncn2CCOCP(=O)(O)O)c(=O)[nH]1,outcome,[3],inactive
COc1cccc2ccc(CN3CCC4(CC3)C(=O)N(CCc3ccccc3)C(=O)N4C)nc12,z-score,[1]; [9],-0.413 (inactive)
same,z-score,[1]; [10],1.51
same,z-score,[2],0.055 (inactive)
C/C=C/C1=C(C(=O)O)N2C(=O)[C@@H](NC(=O)[C@H](N)c3ccc(O)cc3)[C@H]2SC1,z-score,[1]; [9],-0.679 (inactive)
same,z-score,[1]; [10],-1.17
same,remaining NAD,[4],10 nM (inactive)
same,luciferase signal,[5],48 AU (inactive)
C[C@H](Cc1cc2c(c(C(N)=O)c1)N(CCCO)CC2)NCCOc1ccccc1OCC(F)(F)F,z-score,[1]; [9],-0.477 (inactive)
same,z-score,[1]; [10],-0.901
N#CC(=C(\N)Sc1ccccc1N)/C(C#N)=C(/N)Sc1ccccc1N,period change,[6],-0.02 h (inactive)
same,inhibition,[7],-1% (inactive)
same,fluorescence ratio (interference),[8],1 (inactive)
same,outcome,[3],inactive
same,z-score,[2],-1.33 (inactive)
C=Cc1c(C)c2cc3nc(cc4[nH]c(cc5nc(cc1[nH]2)C(C)=C5CCC(=O)O)c(CCC(=O)OC)c4C)[C@@]1(C)C3=CC=C(C(=O)OC)C1C(=O)OC (some centres not stated),z-score,[1]; [9],1.85 (inactive)
same,z-score,[1]; [10],1.33
C[N+]1(C)C2CC(OC(=O)[C@H](CO)c3ccccc3)CC1C1OC12 (some centres not stated),outcome,[3],inactive
CCN1CCN(C(=O)c2cc(-c3cc(C)cs3)cc(S(=O)(=O)N3CCOCC3)c2)CC1,z-score,[1]; [9],-0.416 (inactive)
same,z-score,[1]; [10],-0.432
same,z-score,[2],2.05 (inactive)
CC(C)CNC(=O)[C@@H]1C[C@H](CN2CCOCC2)CN(Cc2nccn2C)C1,z-score,[1]; [9],0.0237 (inactive)
same,z-score,[1]; [10],0.267
same,z-score,[2],0.2 (inactive)
N[C@@H]1CCCCN(c2c(F)cc3c(=O)c(C(=O)O)cn(C4CC4)c3c2Cl)C1,z-score,[1]; [9],0.702 (inactive)
same,z-score,[1]; [10],-0.618
CC(=O)OCC(=O)[C@@]1(O)CC[C@H]2[C@@H]3CCC4=CC(=O)CC[C@]4(C)C3(F)[C@@H](O)C[C@@]21C (some centres not stated),z-score,[1]; [9],-0.171 (inactive)
same,z-score,[1]; [10],-0.231
CC(=O)[C@@]12OC(C)(c3ccccc3)O[C@@H]1C[C@H]1[C@@H]3CCC4=CC(=O)CC[C@]4(C)[C@H]3CC[C@@]12C (some centres not stated),z-score,[1]; [9],0.905 (inactive)
same,z-score,[1]; [10],1.8
COc1c(O[C@@H]2O[C@H](CO)[C@@H](O)[C@H](O)[C@H]2O)cc2c(c1OC)-c1ccc(SC)c(=O)cc1[C@@H](NC(C)=O)CC2,z-score,[1]; [9],0.122 (inactive)
same,z-score,[1]; [10],0.151
CCOC([O-])=Nc1c[n+](N2CCOCC2)no1,inhibition,[7],-3% (inactive)
same,fluorescence ratio (interference),[8],1 (inactive)
same,outcome,[3],inactive
CCOc1ccccc1O[C@@H](c1ccccc1)[C@H]1CNCCO1,z-score,[1]; [9],-0.0519 (inactive)
same,z-score,[1]; [10],-0.0896
N[C@H](C(=O)O)[C@H](O)c1ccc(O)c(O)c1,outcome,[3],inactive
CN1C[C@H](C(=O)N[C@]2(C)O[C@@]3(O)[C@@H]4CCCN4C(=O)[C@H](Cc4ccccc4)N3C2=O)CC2c3cccc4[nH]cc(c34)C[C@H]21 (mixture of isomers),z-score,[1]; [9],0.0487 (inactive)
same,z-score,[1]; [10],0.764
Cc1cc(=O)c(C(=O)N[C@@H](C(=O)N[C@@H]2C(=O)N3C(C(=O)O)=C(CSc4nnnn4C)CS[C@H]23)c2ccc(O)cc2)c[nH]1,z-score,[1]; [9],0.177 (inactive)
same,z-score,[1]; [10],-0.0348
same,remaining NAD,[4],10 nM (inactive)
Cc1ccc2c(CC(=O)N3CC(=O)N(CC(C)C)CC(OCc4ccccn4)C3)cc(=O)oc2c1 (configuration not stated),z-score,[1]; [9],-0.0739 (inactive)
same,z-score,[1]; [10],0.0342
same,z-score,[2],0.435 (inactive)
Cc1c(CN2CCc3c(c(C(=O)NC4CCCC4)nn3CC(C)C)C2)c(=O)n(-c2ccccc2)n1C,z-score,[1]; [9],-0.389 (inactive)
same,z-score,[1]; [10],-0.276
same,z-score,[2],0.17 (inactive)
C[C@H]1NC(=O)[C@@H]2C[C@H](NC(=O)c3cnn(-c4ccccc4)c3C(F)(F)F)CN2C1=O,z-score,[1]; [9],0.896 (inactive)
same,z-score,[1]; [10],-0.434
same,z-score,[2],-1.26 (inactive)
CCN1C(=O)N(CCc2ccccc2)C2(CCN(Cc3cnn(-c4ccccc4OC)c3)CC2)C1=O,z-score,[1]; [9],0.108 (inactive)
same,z-score,[1]; [10],0.254
same,z-score,[2],-0.37 (inactive)
CCCn1nc(C(=O)N2CCCCC2)c2c1CCC(NCc1cccnc1)C2 (configuration not stated),z-score,[1]; [9],-0.0243 (inactive)
same,z-score,[1]; [10],-0.185
same,z-score,[2],-1.06 (inactive)
O=C(NCc1ccccn1)c1cc(NCC2CC2)cc(S(=O)(=O)N2CCCC2)c1,z-score,[1]; [9],-0.201 (inactive)
same,z-score,[1]; [10],-0.67
same,z-score,[2],0.59 (inactive)
CCOC(=O)N1CCC(N2CCc3c(cc(-c4cccc(OC)c4OC)c(=O)n3CC3CC3)C2)CC1,z-score,[1]; [9],-0.362 (inactive)
same,z-score,[1]; [10],-0.0606
same,z-score,[2],-0.36 (inactive)
C=CCn1nc(C(=O)N2CCOCC2)c2c1CCC(NCc1ccc(Cl)s1)C2 (configuration not stated),z-score,[1]; [9],-0.625 (inactive)
same,z-score,[1]; [10],-0.989
same,z-score,[2],0.86 (inactive)
